Measurements as given in PubChem BioAssay AID1159580 (chemical genetic matrix, 2015).
Values joined by “and” are separate entries in the source; they are usually repeats but may differ in a detail not shown here. Equal values may be shown once. The whole screen tested about 5,500 compounds, of which about 2,000 (36%) were called active. Inconclusive results (about 18%) are left out. No stated cut-off is given here; in the data, active means normalized growth mostly below about 0.91 (no sharp cut-off); inconclusive means no clear call, values can overlap the other calls; inactive means mostly above about 0.92. Some of the results follow.

Assay: chemical genetic growth profiling, strain panel (AID 1159580);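 further: tested at 20 µM; growth read once vehicle control cultures reached saturation at 30 °C; 1 = growth at the plate median or of vehicle wells; lower values mean less growth of the strain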
Details: S. cerevisiae deletion strains, growth OD

Measured: normalized growth

CC(C)C(=O)Nc1ccc([N+](=O)[O-])c(C(F)(F)F)c1
inactive: locus YAL013W, strain DEP1, active compounds read low 0.995 | locus YAL021C, strain ccr4, active compounds read low 1.03 | locus YAL026C, strain drs2, active compounds read low 1.01 | locus YAL030W, strain snc1, active compounds read low 1.02 | locus YAL040C, strain CLN3, active compounds read low 0.959 | locus YBL061C, strain skt5, active compounds read low 1.02 | locus YBR009C, strain hhf1, active compounds read low 1.03 | locus YBR021W, strain FUR4, active compounds read low 0.929 | locus YBR023C, strain chs3, active compounds read low 1.03 | locus YBR171W, strain sec66, active compounds read low 1.04 | locus YBR229C, strain ROT2, active compounds read low 0.99 | locus YBR231C, strain swc5, active compounds read low 0.994 | locus YBR279W, strain paf1, active compounds read low 1.02 | locus YCL011C, strain gbp2, active compounds read low 1.02 | locus YCL016C, strain dcc1, active compounds read low 1.01 | locus YCL029C, strain bik1, active compounds read low 0.99 | locus YCL061C, strain MRC1 (second series), active compounds read low 0.999 | locus YCL069W, strain vba3, active compounds read low 1.02 | locus YCR088W, strain abp1, active compounds read low 1.01 | locus YDL005C, strain med2, active compounds read low 1.03 | locus YDL035C, strain GPR1, active compounds read low 0.993 | locus YDL040C, strain nat1, active compounds read low 1.02 | locus YDL074C, strain BRE1, active compounds read low 0.946 | locus YDL101C, strain DUN1, active compounds read low 0.993 | locus YDL134C, strain PPH21, active compounds read low 0.991 | locus YDL185W, strain tfp1, active compounds read low 0.98 | locus YDL192W, strain arf1, active compounds read low 0.977 | locus YDR001C, strain nth1, active compounds read low 1.02 | locus YDR069C, strain doa4, active compounds read low 1.02 | locus YDR101C, strain arx1, active compounds read low 0.969 | locus YDR137W, strain rgp1, active compounds read low 0.983 | locus YDR150W, strain NUM1, active compounds read low 0.994 and 0.998 | locus YDR159W, strain sac3, active compounds read low 1.03 | locus YDR162C, strain NBP2, active compounds read low 0.982 | locus YDR195W, strain ref2 1.07 | locus YDR297W, strain sur2, active compounds read low 1.01 | locus YDR318W, strain mcm21, active compounds read low 0.964 | locus YDR334W, strain swr1, active compounds read low 1.01 | locus YDR335W, strain msn5, active compounds read low 1.03 | locus YDR363W, strain ESC2, active compounds read low 1.05 | locus YDR388W, active compounds read low 0.961 | locus YDR392W, strain spt3, active compounds read low 0.999 | locus YDR502C, strain sam2, active compounds read low 0.96 | locus YEL003W, strain gim4, active compounds read low 1.02 | locus YEL037C, strain rad23, active compounds read low 1.02 | locus YEL061C, strain CIN8 (second series), active compounds read low 1.01 | locus YEL061C, strain CIN8, active compounds read low 0.993 | locus YER002W, strain NOP16, active compounds read low 0.972 | locus YER015W, strain faa2, active compounds read low 1.02 | locus YER016W, strain bim1, active compounds read low 1.01 | locus YER110C, active compounds read low 0.979 | locus YER111C, strain swi4, active compounds read low 1.03 | locus YER155C, strain BEM2 (second series), active compounds read low 0.993 | locus YER155C, strain BEM2, active compounds read low 0.985 | locus YER167W, strain BCK2, active compounds read low 0.969 | locus YFR010W, strain ubp6, active compounds read low 1.04 | locus YGL078C, strain dbp3, active compounds read low 0.984 | locus YGL086W, strain mad1, active compounds read low 0.984 | locus YGL167C, strain pmr1, active compounds read low 1.03 | locus YGL173C, strain kem1, active compounds read low 1.03 | locus YGL227W, strain vid30, active compounds read low 1.03 | locus YGL240W, strain doc1, active compounds read low 1.01 | locus YGL248W, strain PDE1, active compounds read low 0.988 | locus YGL253W, strain hxk2, active compounds read low 1.02 | locus YGR078C, strain PAC10, active compounds read low 0.992 and 0.982 | locus YGR135W, strain pre9, active compounds read low 0.968 | locus YGR229C, strain SMI1, active compounds read low 0.978 | locus YGR252W, strain gcn5, active compounds read low 0.916 | locus YHR013C, strain ard1, active compounds read low 0.995 | locus YHR027C, strain rpn1, active compounds read low 1.04 | locus YHR030C, strain SLT2, active compounds read low 0.994 and 0.977 | locus YHR079C, strain IRE1 (second series), active compounds read low 0.975 | locus YHR079C, strain IRE1, active compounds read low 0.964 | locus YHR094C, strain hxt1, active compounds read low 0.98 | locus YHR129C, strain ARP1, active compounds read low 0.981 | locus YHR142W, strain chs7, active compounds read low 1.03 | locus YHR200W, strain rpn10, active compounds read low 0.963 | locus YIL066C, strain RNR3, active compounds read low 0.986 | locus YIL073C, strain SPO22, active compounds read low 0.98 | locus YIL125W, strain kgd1, active compounds read low 0.983 | locus YIR030C, strain dcg1, active compounds read low 0.973 | locus YJL092W, strain hpr5, active compounds read low 1.03 | locus YJL095W, strain BCK1 (second series), active compounds read low 1.01 | locus YJL095W, strain BCK1, active compounds read low 0.958 and 0.976 | locus YJL115W, strain asf1, active compounds read low 1.03 | locus YJL129C, strain trk1, active compounds read low 1.04 | locus YJL134W, strain LCB3, active compounds read low 0.986 | locus YJL154C, strain vps35, active compounds read low 1.02 | locus YJL164C, strain tpk1, active compounds read low 1.02 | locus YJL166W, strain qcr8, active compounds read low 1.02 | locus YJL168C, strain set2, active compounds read low 0.977 | locus YJL187C, strain SWE1 (second series), active compounds read low 0.988 | locus YJR043C, strain POL32, active compounds read low 0.967 | locus YJR066W, strain TOR1, active compounds read low 0.92 | locus YJR075W, strain HOC1, active compounds read low 0.98
